This is part of a sample that, as a whole, favours compounds with a hit. Of some 79,000 tested, about 15% had one in any assay. Values without a mark were called inactive. Activity calls are given as the source filed them. Rule as the data show it: active = growth inhibition above about 70%; inactive = the rest.

The nature of one assay: NCI Yeast Anticancer Drug Screen. Data for the rad50 strain (AID 155).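 Also: 0% = growth of vehicle-only cultures of the same strain.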 As to conditions: S. cerevisiae rad50 strain growth inhibition; at 50.0 µM; hits give high values. In short, it runs like this: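 Compounds were tested on a yeast strain with an engineered DNA damage repair alteration; the reported value is growth inhibition normalised to vehicle treatment.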
`COc1ccc(NC(=O)CSc2nc(C)nc3c2sc(=S)n3-c2ccccc2)cc1`: the growth inhibition was -16.7%.

Consider `CCN(CC)Cc1ccccc1COC(=O)c1ccc(OC)cc1`, for which the growth inhibition is -0.1%.

On to `c1ccc(-c2c(-c3cccs3)[nH]c(-c3cccs3)c2-c2ccccn2)nc1`, for which the growth inhibition is -6.7%.

For `N#CCCNC1CCCCC1`, the growth inhibition was 2.95%.

For the compound `CCC(=O)NC(OCC1(CC)COC1)(C(F)(F)F)C(F)(F)F`, the growth inhibition is -8.6%.

On to `COc1cc(OC)c(NC(=O)/C=C/c2ccccc2)cc1Cl`, for which the growth inhibition was -3.45%.

`CCOC(=O)c1nc2ccc(C(F)(F)F)cc2[nH]c1=O`: the growth inhibition is -23.9%.

On to `Cn1c(=O)oc2cc(C(O)CN3CCN(Cc4ccccn4)CC3)c(Cl)cc21` (stereo not given), for which the growth inhibition was -19.6%.

For the compound `CN1C(CC(=O)c2ccccc2)CCCC1CC(O)c1ccccc1` (stereo not given), the growth inhibition was 13.9%.

Turning to `O=C(O)CCC(CCC(=O)O)(C(=O)O)c1ccccc1`, the growth inhibition was -20.1%.

As to `COC1OC(CI)C(OC(=O)c2ccccc2)C(OC(=O)c2ccccc2)C1OC(=O)c1ccccc1` (stereo not given), the growth inhibition was 10.8%.

As to `CC1(C)N=C(N)N=C(N)N1c1cccc(/C=C/c2ccc([N+](=O)[O-])cc2)c1`, the growth inhibition is 2.45%.

On to `Cc1ncc([N+](=O)[O-])cc1C(=O)O`, for which the growth inhibition was 1%.

`O=C(c1ccccc1)C1(c2ccccc2)C(C(=O)c2ccccc2)(c2ccccc2)S1(=O)=O` (stereo not given): the growth inhibition was -19.8%.

`CCCCCC/C(C)=N/O`: the growth inhibition was -1.8%.

`CC(OC1CC(=O)CC2C(=O)C=CC(=O)C12)c1ccccc1` (stereo not given): the growth inhibition was 25.1%.

As to `C/C=C(\C)C(=O)N/N=C\C=C\c1ccccc1`, the growth inhibition is -12.2%.

For `CN(C)OC(=O)Nc1cccc([N+](=O)[O-])c1`, the growth inhibition is 19.1%.

Turning to `O=S(=O)(Nc1cccc(Cl)c1)c1ccc(Cl)cc1`, the growth inhibition was 99.7% (active).

`BrCCC1(CCBr)CCCCC1`: the growth inhibition was 54%.

In the case of `CN(C)CCCCCCNCCC#N`, the growth inhibition is 21.2%.

On to `COC(=O)c1ccc(C(=O)OC)c2nc3cc(C)ccc3nc12`, for which the growth inhibition is -39.1%.

For `COc1ccc(C(=O)c2ccc(OC)c3ccccc23)c2ccccc12`, the growth inhibition was -7.3%.

`CC1C=CCCC1COC(=O)C(=O)OCC1CC=CCC1C` (stereo not given): the growth inhibition is 32.7%.

Take `CCN(CC)c1ncnc2n[nH]nc12`: the growth inhibition is -1.5%.

As to `COC1(OC)C(c2ccc(Cl)cc2)C(C#N)(C#N)C1(OC)OC` (stereo not given), the growth inhibition was -7.25%.

`Cc1cc(Br)cc(C)c1NC(=O)C(=O)C1C(=O)C(CC2C(=O)c3ccccc3C2=O)C(=O)CC1(C)C` (stereo not given): the growth inhibition is 36.1%.

Regarding `CCN(CC)CCCNc1ncnc2onc(C)c12`, the growth inhibition was 15.3%.

`CC(C)CC(CCl)Cc1nc2ccccc2[nH]1` (stereo not given): the growth inhibition is 13.1%.

With `COc1ccc(OCOCOc2ccc(OC)cc2)cc1`, the growth inhibition is -8.05%.

As for `CCN(CC)Cc1cc(N)cc(N=Nc2ccc3c(c2)c2ccccc2n3CC)c1O`, the growth inhibition is 29.2%.

For the compound `CCOC(=O)CNC(=O)NC`, the growth inhibition is 1.25%.

`S=P(c1ccccc1)(c1ccccc1)C(P(c1ccccc1)c1ccccc1)P(c1ccccc1)c1ccccc1`: the growth inhibition was 47.9%.

For the compound `c1ccc(N2CCN(c3ccccn3)CC2)nc1`, the growth inhibition is -2.65%.

As to `O=C(Nc1nc(C23CC4CC(CC(C4)C2)C3)cs1)c1cc2cc([N+](=O)[O-])ccc2oc1=O`, the growth inhibition is -12.7%.

In the case of `CCCCCCC(O)CCCCCCCCCCCO` (stereo not given), the growth inhibition was 41.5%.

For `O=C(Cc1ccccc1)Nc1ccc([N+](=O)[O-])cc1Cl`, the growth inhibition was 4.95%.

For the compound `CNC(=O)CCC(=O)O`, the growth inhibition is -7.25%.

As to `OC1(c2ccc(-c3ccc(-c4ccc(C5(O)C(c6ccccc6)=C(c6ccccc6)C(c6ccccc6)=C5c5ccccc5)cc4)cc3)cc2)C(c2ccccc2)=C(c2ccccc2)C(c2ccccc2)=C1c1ccccc1`, the growth inhibition is 1.05%.

Turning to `Cc1cc(Br)c2c(c1N)C(=O)c1ccccc1C2=O`, the growth inhibition is 23.6%.

A further assay is described as follows: NCI Yeast Anticancer Drug Screen. Data for the mec2-1 strain (AID 157). As to conditions: S. cerevisiae mec2-1 strain, at 50.0 µM, hits give high values. In short, it runs like this:
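Test agents were screened against the mec2-1 yeast strain, with defined DNA repair or cell cycle alteration. Growth was scored as inhibition against vehicle-only controls.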
On to `COc1ccc(NC(=O)CSc2nc(C)nc3c2sc(=S)n3-c2ccccc2)cc1`, for which the growth inhibition was -4.85%.

For `CCN(CC)Cc1ccccc1COC(=O)c1ccc(OC)cc1`, the growth inhibition is -3.45%.

For `c1ccc(-c2c(-c3cccs3)[nH]c(-c3cccs3)c2-c2ccccn2)nc1`, the growth inhibition was 17.1%.

Turning to `N#CCCNC1CCCCC1`, the growth inhibition was 4%.

Turning to `CCC(=O)NC(OCC1(CC)COC1)(C(F)(F)F)C(F)(F)F`, the growth inhibition was -10.8%.

In the case of `COc1cc(OC)c(NC(=O)/C=C/c2ccccc2)cc1Cl`, the growth inhibition is -75.7%.

In the case of `CCOC(=O)c1nc2ccc(C(F)(F)F)cc2[nH]c1=O`, the growth inhibition was -14.2%.

As to `Cn1c(=O)oc2cc(C(O)CN3CCN(Cc4ccccn4)CC3)c(Cl)cc21` (stereo not given), the growth inhibition was 3.9%.

As to `CN1C(CC(=O)c2ccccc2)CCCC1CC(O)c1ccccc1` (stereo not given), the growth inhibition is 2.25%.

`O=C(O)CCC(CCC(=O)O)(C(=O)O)c1ccccc1`: the growth inhibition is -6.5%.

Take `COC1OC(CI)C(OC(=O)c2ccccc2)C(OC(=O)c2ccccc2)C1OC(=O)c1ccccc1` (stereo not given): the growth inhibition was 21.4%.

`CC1(C)N=C(N)N=C(N)N1c1cccc(/C=C/c2ccc([N+](=O)[O-])cc2)c1`: the growth inhibition is -7.35%.

On to `Cc1ncc([N+](=O)[O-])cc1C(=O)O`, for which the growth inhibition is 10%.

In the case of `O=C(c1ccccc1)C1(c2ccccc2)C(C(=O)c2ccccc2)(c2ccccc2)S1(=O)=O` (stereo not given), the growth inhibition was -13.5%.

Regarding `CCCCCC/C(C)=N/O`, the growth inhibition was 3.75%.

Turning to `CC(OC1CC(=O)CC2C(=O)C=CC(=O)C12)c1ccccc1` (stereo not given), the growth inhibition was 21.8%.

`C/C=C(\C)C(=O)N/N=C\C=C\c1ccccc1`: the growth inhibition is -10.8%.

Regarding `CN(C)OC(=O)Nc1cccc([N+](=O)[O-])c1`, the growth inhibition was 13.3%.

For the compound `O=S(=O)(Nc1cccc(Cl)c1)c1ccc(Cl)cc1`, the growth inhibition was 99.8% (active).

For the compound `BrCCC1(CCBr)CCCCC1`, the growth inhibition is 39.4%.

In the case of `CN(C)CCCCCCNCCC#N`, the growth inhibition is -27.8%.

`COC(=O)c1ccc(C(=O)OC)c2nc3cc(C)ccc3nc12`: the growth inhibition is -2.3%.

For `COc1ccc(C(=O)c2ccc(OC)c3ccccc23)c2ccccc12`, the growth inhibition is -5.8%.

As to `CC1C=CCCC1COC(=O)C(=O)OCC1CC=CCC1C` (stereo not given), the growth inhibition was 0.15%.

As to `CCN(CC)c1ncnc2n[nH]nc12`, the growth inhibition is -15.6%.

As for `COC1(OC)C(c2ccc(Cl)cc2)C(C#N)(C#N)C1(OC)OC` (stereo not given), the growth inhibition was -13.2%.

Regarding `Cc1cc(Br)cc(C)c1NC(=O)C(=O)C1C(=O)C(CC2C(=O)c3ccccc3C2=O)C(=O)CC1(C)C` (stereo not given), the growth inhibition was 22.9%.

Take `CCN(CC)CCCNc1ncnc2onc(C)c12`: the growth inhibition was 15.2%.

For `CC(C)CC(CCl)Cc1nc2ccccc2[nH]1` (stereo not given), the growth inhibition was 4.05%.

Regarding `COc1ccc(OCOCOc2ccc(OC)cc2)cc1`, the growth inhibition is 9.5%.

For `CCN(CC)Cc1cc(N)cc(N=Nc2ccc3c(c2)c2ccccc2n3CC)c1O`, the growth inhibition was 0%.

For `CCOC(=O)CNC(=O)NC`, the growth inhibition is 8.15%.

Turning to `S=P(c1ccccc1)(c1ccccc1)C(P(c1ccccc1)c1ccccc1)P(c1ccccc1)c1ccccc1`, the growth inhibition is 49.9%.

Turning to `c1ccc(N2CCN(c3ccccn3)CC2)nc1`, the growth inhibition was -13.6%.

Turning to `O=C(Nc1nc(C23CC4CC(CC(C4)C2)C3)cs1)c1cc2cc([N+](=O)[O-])ccc2oc1=O`, the growth inhibition is -31.5%.

Consider `CCCCCCC(O)CCCCCCCCCCCO` (stereo not given), for which the growth inhibition is -15.4%.

Regarding `O=C(Cc1ccccc1)Nc1ccc([N+](=O)[O-])cc1Cl`, the growth inhibition was 16.1%.

With `CNC(=O)CCC(=O)O`, the growth inhibition is -20.2%.

Regarding `OC1(c2ccc(-c3ccc(-c4ccc(C5(O)C(c6ccccc6)=C(c6ccccc6)C(c6ccccc6)=C5c5ccccc5)cc4)cc3)cc2)C(c2ccccc2)=C(c2ccccc2)C(c2ccccc2)=C1c1ccccc1`, the growth inhibition is 4.4%.

Regarding `Cc1cc(Br)c2c(c1N)C(=O)c1ccccc1C2=O`, the growth inhibition is 35%.
